# Measured values published in PubChem BioAssay (NCATS).
# Results filed as inconclusive are left out. Where a call stands in place of a potency, no number is given. Calls of active or inactive are those of the source. Unless noted, the call rests on the fitted dose curve; in most records, active means well fitted curve in the direction sought with a large enough effect; inconclusive means small, poorly fitted or top-dose-only effect, or another doubt; inactive means no such curve, though single readings can be large; an effect the other way counts as inactive or inconclusive.
# Columns and labels:
# [1] = Cell Viability - LYMP2-002 (AID 977)
# Outline: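 In this qHTS viability screen, 2500 human lymphoblastoid cells per well receive compound for 24 hr at 37 C, and luciferase-based ATP luminescence gives the viability signal. Tetraoctylammonium bromide serves as positive control.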
# [2] = Cell Viability - LYMP2-006 (AID 978); further: nearly all actives have a fitted effect of over 60% in size
# Outline: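 Potency values are Hill-fit AC50s for decreases in intracellular ATP (CellTiter-Glo luminescence). LYMP2-006 lymphoblastoid cells, 2500 per well, were exposed to compound in complete culture medium for 24 hr at 37 C.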
# [3] = Cell Viability - LYMP2-007 (AID 979);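 further: cells exposed to compound for 24 h before reading; nearly all actives have a fitted effect of over 60% in size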
# Outline: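 Measured via luciferase-based ATP quantitation: lymphoblastoid cells, 24 hr compound exposure at 37 C, AC50 from Hill fits.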
# [4] = Cell Viability - LYMP2-008 (AID 980); further: nearly all actives have a fitted effect of over 60% in size
# Outline: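 Measured: ATP-dependent luminescence, proportional to viable cell number, in human lymphoblastoid cells treated 24 hr with compound in complete culture medium. Values are AC50s from Hill-equation modelling of qHTS titrations.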
# [5] = Cell Viability - LYMP2-010 (AID 981); further: nearly all actives have a fitted effect of over 55% in size
# Outline: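 This 24 hr viability screen uses LYMP2-010 lymphoblastoid cells, quantifies ATP via luciferase luminescence, and derives AC50 from Hill fits of qHTS concentration-response data.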
# [6] = Cell Viability - LYMP2-012 (AID 982);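 further: cellular ATP by luciferase luminescence where a drop means cytotoxicity; cells exposed to compound for one day before reading; nearly all actives have a fitted effect of over 55% in size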
# [7] = Cell Viability - LYMP2-014 (AID 983); further: nearly all actives have a fitted effect of over 50% in size
# Outline: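 Quantitative HTS in lymphoblastoid cells: 24 hr compound exposure, then CellTiter-Glo ATP luminescence. Positive control was tetraoctylammonium bromide, 6.4pM to 92 uM.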
# [8] = Cell Viability - LYMP2-016 (AID 984); further: nearly all actives have a fitted effect of over 55% in size
# Outline: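 Cytotoxicity was scored by luminescent ATP content (CellTiter-Glo) after 24 h compound exposure at 37 C of a human lymphoblastoid line at 2500 cells/well. Concentration-response data were fitted to the Hill equation for AC50.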
# [9] = Cell Viability - LYMP2-018 (AID 985); further: nearly all actives have a fitted effect of over 50% in size
# Outline: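 In this qHTS viability assay, cells are treated for 24 hr and cellular ATP is quantified by luciferase-based luminescence, with tetraoctylammonium bromide as positive control.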
# [10] = Cell Viability - LYMP2-020 (AID 986); further: nearly all actives have a fitted effect of over 55% in size
# Outline: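 Cells at 2500 per well receive a 24 hr compound exposure at 37 C. Viability is measured as ATP-dependent luciferase luminescence, with AC50 modeled from qHTS concentration-response curves.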
# [11] = Cell Viability - LYMP2-022 (AID 987); further: nearly all actives have a fitted effect of over 55% in size
# Outline: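 In this qHTS cytotoxicity screen, compound titrations were incubated 24 hr at 37 C with human lymphoblastoid cells in complete medium. Luciferase-based ATP luminescence provided the viability signal.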
# [12] = Cell Viability - LYMP2-024 (AID 988); further: nearly all actives have a fitted effect of over 60% in size
# Outline: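 Cells at 2500 per well received compound for 24 hr after a 5 hr settling period. Viability was scored by CellTiter-Glo luminescence, with AC50 from Hill fits.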
# [13] = Cell Viability - LYMP2-026 (AID 989); further: nearly all actives have a fitted effect of over 50% in size
# Outline: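 Acute toxicity screen in complete culture medium, with 24 hr compound exposure at 37 C. Viability read as cellular ATP via luciferase reaction, with tetraoctylammonium bromide (6.4pM to 92 uM) as positive control.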
# [14] = Cell Viability - LYMP1-002 - Assay at 24 hr (AID 993)
# Outline: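 Viability was judged from intracellular ATP using a luciferase read-out, following a 24-hour compound incubation at 37 C of lymphoblastoid cells seeded at 2500 per well. Concentration-response data were fitted to the Hill equation for AC50.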
# [15] = Cell Viability - LYMP1-002 - Assay at 40 hr (AID 994); further: nearly all actives have a fitted effect of over 60% in size
# Outline: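 Concentration-dependent ATP loss after 40 hr treatment at 37 C defined toxicity; AC50 values were obtained by fitting the standard Hill equation.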
# [16] = qHTS Assay for Lipid Storage Modulators (AID 1519; calls by dose curve); details: Drosophila S3 cells, BODIPY lipid droplet/cell ratio, laser cytometry, cells loaded with oleic acid
# Outline: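 Cells seeded at 5,000 per well were treated with compounds over a concentration series and loaded with oleic acid (400 uM, as added). Lipid droplet fluorescence (488 nm excitation, 500-530 nm channel) was read by laser-scanning cytometry and normalized to 20 uM Triacsin C.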
# [17] = qHTS Assay for Identification of Small Molecule Inducers of Hypoxia Response (AID 2120; active means well fitted curve in the direction sought with a large enough effect in the signal ratio, with a control signal flat, not every such curve was filed as active; the % refers to the signal ratio)
# Outline: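 HRE-bla ME-180, 2500 cells/well, 0.5% dialyzed FBS medium; cpd titration, 17 h 37 degrees C; CCF4 2.5 h RT; Ex 405, Em 460/530 ratio -> %Activity, AC50.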
# [18] = molecular target: Estrogen receptor (Homo sapiens) (UniProt P03372); test: qHTS assay for small molecule antagonists of estrogen receptor alpha signaling (AID 588513; active means well fitted curve in the direction sought with a large enough effect in the signal ratio, with a control signal flat, not every such curve was filed as active; the % refers to the signal ratio)
# Estrogen receptor (Homo sapiens), sequence (P03372 whole entry, looked up): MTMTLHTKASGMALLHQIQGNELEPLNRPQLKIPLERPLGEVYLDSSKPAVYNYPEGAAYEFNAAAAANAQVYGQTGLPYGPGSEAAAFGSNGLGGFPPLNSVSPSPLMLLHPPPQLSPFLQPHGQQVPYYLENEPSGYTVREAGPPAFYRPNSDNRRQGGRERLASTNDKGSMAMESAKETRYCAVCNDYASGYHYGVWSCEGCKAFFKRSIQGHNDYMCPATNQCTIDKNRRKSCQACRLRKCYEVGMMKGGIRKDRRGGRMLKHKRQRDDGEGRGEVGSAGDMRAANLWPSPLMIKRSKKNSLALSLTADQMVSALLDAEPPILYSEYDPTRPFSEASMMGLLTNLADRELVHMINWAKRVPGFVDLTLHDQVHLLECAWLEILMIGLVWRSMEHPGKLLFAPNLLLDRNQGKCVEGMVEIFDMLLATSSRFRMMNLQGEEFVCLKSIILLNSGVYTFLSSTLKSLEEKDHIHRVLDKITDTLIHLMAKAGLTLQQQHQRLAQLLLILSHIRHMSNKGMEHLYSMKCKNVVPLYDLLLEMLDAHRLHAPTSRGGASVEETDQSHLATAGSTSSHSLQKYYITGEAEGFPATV
# Outline: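 Antagonist mode: inhibition of 0.5 nM 17-beta-estradiol-driven beta-lactamase reporter in HEK 293 ER-alpha-UAS-bla cells, 18 h at 37C, CCF4 readout after 2 h at RT. Normalised to estradiol and DMSO; titration fitted to Hill.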
# [19] = qHTS assay for small molecule antagonists of peroxisome proliferator-activated receptor delta signaling (AID 588535; active means well fitted inhibition curve with a large enough effect in the signal ratio, with a control signal flat, not every such curve was filed as active; the % refers to the signal ratio;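 on max response: cells co-treated with a PPAR-delta agonist as stimulator during compound exposure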); details: HEK293T PPARd-UAS-bla, beta-lactamase FRET ratio, 18 h; 460 nm channel
# Outline: (§1)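 Compounds tested in titration on PPAR-delta-UAS-bla HEK293T cells grown in charcoal/dextran-stripped serum (2%); beta-lactamase activity read via CCF4 emission at 460 and 530 nm.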
# [20] = molecular target: Peroxisome proliferator-activated receptor delta (Homo sapiens) (UniProt Q03181); test: as above
# Peroxisome proliferator-activated receptor delta (Homo sapiens), sequence (Q03181 whole entry, looked up): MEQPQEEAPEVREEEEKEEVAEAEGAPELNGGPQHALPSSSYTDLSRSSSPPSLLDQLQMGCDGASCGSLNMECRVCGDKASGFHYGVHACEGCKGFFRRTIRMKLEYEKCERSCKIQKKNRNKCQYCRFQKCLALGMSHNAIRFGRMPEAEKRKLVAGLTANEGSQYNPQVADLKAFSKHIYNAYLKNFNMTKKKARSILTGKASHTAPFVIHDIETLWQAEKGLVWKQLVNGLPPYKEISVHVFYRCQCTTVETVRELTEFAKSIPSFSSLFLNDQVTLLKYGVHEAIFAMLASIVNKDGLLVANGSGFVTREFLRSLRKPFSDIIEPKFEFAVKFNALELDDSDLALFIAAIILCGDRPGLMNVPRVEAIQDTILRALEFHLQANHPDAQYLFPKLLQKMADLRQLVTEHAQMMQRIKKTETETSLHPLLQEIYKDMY
# Outline: as §1
# [21] = molecular target: Peroxisome proliferator-activated receptor gamma (Homo sapiens) (UniProt P37231); test: qHTS assay for small molecule agonists of peroxisome proliferator-activated receptor gamma signaling (AID 588536; active means well fitted curve in the direction sought with a large enough effect in the signal ratio, with a control signal flat, not every such curve was filed as active; the % refers to the signal ratio)
# Peroxisome proliferator-activated receptor gamma (Homo sapiens), sequence (P37231 whole entry, looked up): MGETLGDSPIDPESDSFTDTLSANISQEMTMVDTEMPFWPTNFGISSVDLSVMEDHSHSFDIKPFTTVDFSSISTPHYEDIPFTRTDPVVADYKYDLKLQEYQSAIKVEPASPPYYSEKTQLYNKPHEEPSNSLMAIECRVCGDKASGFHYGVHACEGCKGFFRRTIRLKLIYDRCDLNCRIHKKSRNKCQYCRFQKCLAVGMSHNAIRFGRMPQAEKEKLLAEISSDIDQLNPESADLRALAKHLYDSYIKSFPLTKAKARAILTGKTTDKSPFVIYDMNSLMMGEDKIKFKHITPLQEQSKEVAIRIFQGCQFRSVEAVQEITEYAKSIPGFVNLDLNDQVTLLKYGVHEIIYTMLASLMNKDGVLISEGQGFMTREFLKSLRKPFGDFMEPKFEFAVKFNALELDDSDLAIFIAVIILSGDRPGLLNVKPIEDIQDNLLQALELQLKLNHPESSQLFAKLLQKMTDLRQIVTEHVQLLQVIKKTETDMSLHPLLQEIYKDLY
# Outline: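 Beta-lactamase reporter read-out: CCF4 fluorescence (ex 405, em 460/530 nm) after 2 h at RT. HEK293 GeneBLAzer cells were treated for 16 h at 37 C. Hill fits gave EC50 and efficacy versus 2 uM rosiglitazone (100%) and DMSO (0%).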
# [22] = qHTS assay for small molecule agonists of retinoid X receptor alpha signaling (AID 588544; calls by dose curve); details: HEK293T RXRa-UAS-bla, beta-lactamase reporter, 18 h; 530 nm emission
# [23] = molecular target: Retinoic acid receptor RXR-alpha (Homo sapiens) (UniProt P19793); test: as above
# Retinoic acid receptor RXR-alpha (Homo sapiens), sequence (P19793 whole entry, looked up): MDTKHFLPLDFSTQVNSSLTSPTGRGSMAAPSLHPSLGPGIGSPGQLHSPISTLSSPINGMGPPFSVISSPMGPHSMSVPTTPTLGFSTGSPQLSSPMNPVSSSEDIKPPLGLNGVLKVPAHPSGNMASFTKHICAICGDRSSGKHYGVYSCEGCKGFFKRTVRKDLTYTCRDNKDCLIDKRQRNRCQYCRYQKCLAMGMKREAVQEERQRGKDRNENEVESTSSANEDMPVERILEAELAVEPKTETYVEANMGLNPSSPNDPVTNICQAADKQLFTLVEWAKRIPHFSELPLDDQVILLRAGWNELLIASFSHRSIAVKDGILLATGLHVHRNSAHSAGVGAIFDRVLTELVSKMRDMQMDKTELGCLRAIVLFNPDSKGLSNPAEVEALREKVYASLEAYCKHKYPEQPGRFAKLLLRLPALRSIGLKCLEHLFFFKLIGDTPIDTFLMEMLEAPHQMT
# [24] = molecular target: Thyroid hormone receptor beta (Homo sapiens) (UniProt P10828); test: qHTS assay for small molecule agonists of thyroid hormone receptor beta signaling (AID 588545; calls by dose curve)
# Thyroid hormone receptor beta (Homo sapiens), sequence (P10828 whole entry, looked up): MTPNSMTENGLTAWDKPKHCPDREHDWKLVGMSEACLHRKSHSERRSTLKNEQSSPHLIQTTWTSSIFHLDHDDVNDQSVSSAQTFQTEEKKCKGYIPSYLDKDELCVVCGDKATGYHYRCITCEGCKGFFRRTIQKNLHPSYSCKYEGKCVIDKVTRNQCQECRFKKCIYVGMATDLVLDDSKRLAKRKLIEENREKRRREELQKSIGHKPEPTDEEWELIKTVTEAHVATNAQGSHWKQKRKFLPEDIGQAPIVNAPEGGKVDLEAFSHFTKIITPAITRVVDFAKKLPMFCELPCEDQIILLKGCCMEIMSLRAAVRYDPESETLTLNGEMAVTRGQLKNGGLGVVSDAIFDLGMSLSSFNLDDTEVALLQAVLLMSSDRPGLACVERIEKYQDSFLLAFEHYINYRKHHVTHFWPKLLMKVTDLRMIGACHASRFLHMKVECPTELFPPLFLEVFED
# Outline: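 Agonist activity was read as beta-lactamase CCF4 fluorescence (405 ex, 460/530 em), scaled between DMSO (0%) and 10 nM T3 (100%), then Hill-fitted for EC50 and efficacy. HEK 293 TR-UAS-bla cells in 2% charcoal/dextran FBS medium were exposed 18 h at 37 C.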
# [25] = qHTS assay for small molecule antagonists of retinoid X receptor alpha signaling (AID 588546; active means well fitted inhibition curve with a large enough effect in the signal ratio, with a control signal flat, not every such curve was filed as active; the % refers to the signal ratio;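 further: cells stimulated with 9-cis-retinoic acid as agonist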); details: HEK293T RXRa-UAS-bla, beta-lactamase ratio, antagonist mode; measured here: W530 green channel, cytotoxicity proxy
# Outline: (§2)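 Beta-lactamase reporter inhibition, read as CCF4 fluorescence ratio (ex 405, em 460/530 nm) after 2 h at RT. HEK293T UAS-bla cells, 2500/well, were stimulated with 9-cis-RA at 500 or 100 nM final alongside test compound for 18 h at 37 C.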
# [26] = molecular target: Retinoic acid receptor RXR-alpha (Homo sapiens) (UniProt P19793); test: as above; details: HEK293T RXRa-UAS-bla, beta-lactamase ratio, antagonist mode
# Outline: as §2
# [27] = molecular target: Thyroid hormone receptor beta (Homo sapiens) (UniProt P10828); test: qHTS assay for small molecule antagonists of thyroid hormone receptor beta signaling (AID 588547; active means well fitted inhibition curve with a large enough effect in the signal ratio, with a control signal flat, not every such curve was filed as active; the % refers to the signal ratio;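 further: cells stimulated with 0.4 nM T3 agonist during compound exposure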); details: TR-UAS-bla HEK293, beta-lactamase ratio, antagonist mode, 18 h
# Outline: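 TR-UAS-bla GripTite HEK293 cells in 2% charcoal/dextran FBS medium were preincubated 4 h at 37 C, given compound (0.59 nM to 92 uM) plus 0.4 nM T3 (final) for 18 h, then CCF4 for 2 h at RT; Hill fit gave IC50.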
# [28] = qHTS assay for small molecule activators of the p53 signaling pathway (AID 651743; active means well fitted activation curve with a large enough effect in the signal ratio, not every such curve was filed as active; the % refers to the signal ratio); details: HCT-116 p53RE-bla, beta-lactamase FRET ratio, 16 h; activation: stronger effect = higher value
# Outline: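 Here HCT-116 cells with an integrated p53-responsive beta-lactamase gene were incubated with compounds (16 hours, 37 C) after a 5-hour plating period; beta-lactamase activity was detected as fluorescence intensity via B/G FRET substrate.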
# [29] = qHTS assay for small molecule activators of the nuclear factor-kappa B (NF-kB) signaling pathway (AID 651749; active means well fitted activation curve with a large enough effect in the signal ratio; the % refers to the signal ratio); details: NF-kB-bla ME-180 cells, beta-lactamase FRET ratio, 16 h; stronger effect = higher value
# Outline: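 Beta-lactamase reporter expression, controlled by NF-kB response elements in ME-180 cells, was quantified fluorometrically via FRET disruption; cells at 2,000/well had been incubated with 23 nL test compound for 16 hr.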
# [30] = qHTS assay for small molecule disruptors of the mitochondrial membrane potential - 1 hr assay (AID 651754; calls by dose curve; further: potency means the concentration at half of the fitted maximal effect; nearly all actives have a fitted effect of over 35% in size)
# Outline: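 In this qHTS format, a 1 hr compound treatment of HepG2 cells precedes Mito-MPS staining, and membrane potential is judged from aggregate (red) against monomer (green) fluorescence intensity.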
# [31] = qHTS assay for small molecule disruptors of the mitochondrial membrane potential - 5 hr assay (AID 651755; calls by dose curve; further: potency means the concentration at half of the fitted maximal effect; nearly all actives have a fitted effect of over 40% in size)
# Outline: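 Seed HepG2 overnight, add compound, incubate 5 hr at 37C and 5% CO2, stain 30 min with Mito-MPS, then measure monomer (490/535 nm) and aggregate (540/590 nm) fluorescence.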
# [32] = molecular target: Tumor necrosis factor (Homo sapiens) (UniProt P01375); test: qHTS assay to identify small molecules that stimulate Tumor Necrosis Factor-alpha (TNF-alpha) secretion (AID 651757; active means well fitted curve in the direction sought with a large enough effect in the signal ratio; the % refers to the signal ratio)
# Tumor necrosis factor (Homo sapiens), sequence (P01375 whole entry, looked up): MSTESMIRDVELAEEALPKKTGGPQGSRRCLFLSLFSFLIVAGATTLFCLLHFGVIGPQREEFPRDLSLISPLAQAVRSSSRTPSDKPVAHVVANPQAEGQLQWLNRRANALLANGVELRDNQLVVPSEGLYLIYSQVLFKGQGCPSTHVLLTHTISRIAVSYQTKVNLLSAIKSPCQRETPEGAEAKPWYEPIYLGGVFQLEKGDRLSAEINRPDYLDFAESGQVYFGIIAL
# Outline: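 Using 3000 THP-1 cells per well, compounds and controls were applied for 17 hrs at 37 C. Detection followed with two labeled anti-TNF-alpha antibodies (cryptate donor, XL665 acceptor) for 3 hr at room temperature, measured by TR-FRET.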
# [33] = qHTS assay for environmental chemicals that activate the Aryl hydrocarbon Receptor (AhR) signaling pathway (AID 651777); details: 1A2-DRE human hepatoma cells, luciferase, 24 h; activation: stronger effect = higher value; further: potency means the concentration at half of the fitted maximal effect; nearly all actives have a fitted effect of over 15% in size
# Outline: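 Luminescence read-out: One-Glo added for 30 min at RT after 24 hr compound treatment (37 C, 5% CO2) of human hepatoma cells expressing a DRE/CYP1A2 promoter–luciferase reporter; increased signal indicates AhR activation.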
# [34] = molecular target: Peroxisome proliferator-activated receptor alpha (Homo sapiens) (UniProt Q07869); test: qHTS assay for small molecule agonists of the peroxisome proliferator-activated receptor alpha (PPARalpha) signaling pathway (AID 651778); details: PathHunter PPARalpha complementation, chemiluminescence, 6 h; stronger effect = higher value
# Peroxisome proliferator-activated receptor alpha (Homo sapiens), sequence (Q07869 whole entry, looked up): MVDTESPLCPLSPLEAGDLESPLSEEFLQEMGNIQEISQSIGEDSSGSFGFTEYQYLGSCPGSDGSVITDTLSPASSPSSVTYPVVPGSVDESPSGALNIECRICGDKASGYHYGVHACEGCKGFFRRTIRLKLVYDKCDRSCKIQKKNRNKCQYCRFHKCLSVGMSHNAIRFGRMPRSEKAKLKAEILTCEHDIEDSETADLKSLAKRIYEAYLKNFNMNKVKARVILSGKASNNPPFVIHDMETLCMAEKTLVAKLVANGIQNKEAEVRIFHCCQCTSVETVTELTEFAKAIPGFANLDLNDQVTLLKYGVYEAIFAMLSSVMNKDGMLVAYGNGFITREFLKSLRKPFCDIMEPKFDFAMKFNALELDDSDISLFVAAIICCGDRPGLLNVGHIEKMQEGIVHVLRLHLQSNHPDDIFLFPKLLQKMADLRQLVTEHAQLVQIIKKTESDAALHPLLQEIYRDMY
# Outline: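 Cells plated at 2,000/well and held overnight at 37 C, 5% CO2, then compound added by pin tool for 6 hr; after PathHunter detection reagent and 60 min at room temperature, chemiluminescence from enzyme complementation was read.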
# [35] = molecular target: Nuclear receptor ROR-gamma (Homo sapiens) (UniProt P51449); test: qHTS assay for small molecule antagonists of the retinoid-related orphan receptor gamma (ROR-gamma) signaling pathway (AID 651802)
# Nuclear receptor ROR-gamma (Homo sapiens), sequence (P51449 whole entry, looked up): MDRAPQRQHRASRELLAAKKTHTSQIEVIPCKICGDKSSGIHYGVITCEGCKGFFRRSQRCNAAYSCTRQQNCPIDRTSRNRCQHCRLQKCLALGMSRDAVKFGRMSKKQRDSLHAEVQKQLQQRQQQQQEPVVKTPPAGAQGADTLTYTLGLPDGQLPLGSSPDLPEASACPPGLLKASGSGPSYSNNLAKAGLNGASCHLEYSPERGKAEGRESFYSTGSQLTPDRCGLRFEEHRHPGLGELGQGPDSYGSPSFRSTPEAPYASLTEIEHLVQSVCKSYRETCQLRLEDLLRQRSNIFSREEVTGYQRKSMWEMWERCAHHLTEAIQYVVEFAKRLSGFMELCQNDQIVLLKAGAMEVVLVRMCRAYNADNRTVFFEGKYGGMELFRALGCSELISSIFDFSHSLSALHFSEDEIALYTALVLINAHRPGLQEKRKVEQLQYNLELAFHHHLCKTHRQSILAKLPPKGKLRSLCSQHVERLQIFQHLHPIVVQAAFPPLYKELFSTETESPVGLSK
# Outline: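 Doxycycline-induced reporter activity in engineered CHO cells (TET-inducible ROR, RORE-LUC) was measured by luminescence after 16hr compound exposure at 37C.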
# [36] = qHTS assay for small molecule antagonists of the retinoid-related orphan receptor gamma (ROR-gamma) signaling pathway - cell viability counter screen (AID 720652; active means well fitted curve in the direction sought with a large enough effect in the repeat runs; an effect the other way counts as inactive or inconclusive;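 further: CHO reporter cells with doxycycline-induced ROR-gamma expression; compound exposure lasted 16 hr before ATP read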)
# Outline: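 ATP-based viability readout in the ROR-gamma reporter CHO cells after 16 hr compound exposure under doxycycline induction.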
# [37] = qHTS assay for small molecule agonists of the antioxidant response element (ARE) signaling pathway measured by Nrf2-dependant transcriptional activity - cell viability counter screen (AID 720653; active means well fitted curve in the direction sought with a large enough effect in the repeat runs; an effect the other way counts as inactive or inconclusive); details: ARE-bla HepG2 viability, CellTiter-Glo ATP luminescence, 16 h; stronger effect = lower value
# Outline: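 ARE-bla HepG2 cells (2,000/well) rested 5 hrs at 37C/5% CO2, then exposed to compounds in DMSO for 16 hrs. Viability was read in the same wells as intracellular ATP by luminescence, 30 min at room temperature after reagent addition.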
# [38] = qHTS assay for cell viability of HEK293 cells (AID 743288); details: ATP luminescence (CellTiter-Glo), 18 h, stronger effect = lower value; further: nearly all actives have a fitted effect of over 50% in size
# Outline: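 Readout is luciferase-coupled ATP content (CellTiter-Glo luminescence, 30 min room temperature) as a measure of metabolically competent cells. Parental HEK293 cells were plated 5 h or more before compound addition, then treated 18 h at 37 C.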
# [39] = qHTS assay for cell viability of the p53RE-bla HCT-116 cell line (AID 743292); further: nearly all actives have a fitted effect of over 55% in size
# Outline: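 Luminescent ATP quantitation (CellTiter-Glo) served as the viability read-out; reagent was added after 16 h compound exposure at 37 C and read after 30 min at room temperature. Cells: p53RE-bla HCT-116, 4,000 per well.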
# [40] = molecular target: Calcium and integrin-binding protein 1 (Homo sapiens) (UniProt Q99828); test: Primary qHTS for Identification of Calcium Integrin Binding Protein 1 (CIB1) Competitor (AID 1508620);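 further: GST tagged CIB1 binding a fluorescein labelled alphaIIb integrin peptide tracer; top concentration of the series differs between compounds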
# Calcium and integrin-binding protein 1 (Homo sapiens), sequence (Q99828 whole entry, looked up): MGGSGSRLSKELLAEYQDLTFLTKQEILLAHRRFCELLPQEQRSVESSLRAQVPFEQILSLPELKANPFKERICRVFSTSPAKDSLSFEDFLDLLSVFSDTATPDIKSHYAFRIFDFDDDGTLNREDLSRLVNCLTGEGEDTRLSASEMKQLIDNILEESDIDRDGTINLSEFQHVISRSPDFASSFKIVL
# Outline: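 Fluorescence polarization competition: CIB1-GST (1 uM final) preincubated with compound 15 min at room temperature, then FITC-labeled alphaIIb peptide (100 nM final) added for another 15 min. Polarization read at Ex 480/Em 540.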
compound,measurement,setting,value
O=C(Nc1ccccc1)Nc1ccccc1,outcome,[1],inactive
same,outcome,[2],inactive
same,outcome,[3],inactive
same,outcome,[4],inactive
same,outcome,[5],inactive
same,outcome,[6],inactive
same,outcome,[7],inactive
same,outcome,[8],inactive
same,outcome,[9],inactive
same,outcome,[10],inactive
same,outcome,[11],inactive
same,outcome,[12],inactive
same,outcome,[13],inactive
same,outcome,[14],inactive
same,outcome,[15],inactive
same,"activity change, negative = inhibition",[16]; at 57.5 µM (top of the series),11.8% (inactive)
same,max response,[16]; measured here: cell count channel max response,-3.21%
same,max response,[16]; measured here: lipid channel max response,11.7%
same,outcome,[17],inactive
same,outcome,[18],inactive
same,max response,[19],-7.95%
same,outcome,[20],inactive
same,outcome,[21],inactive
same,max response,[22],-6.23%
same,outcome,[23],inactive
same,outcome,[24],inactive
same,max response,[25],-7.85%
same,max response,[26],-1.03% (inactive)
same,activity change % (negative = inhibition),[27],-2.58% (inactive)
same,activation,[28],-2.22% (inactive)
same,activation,[29],0.321% (inactive)
same,Potency,[30],10.6 µM (active)
same,Potency,[31],13.3 µM (active)
same,Potency,[32],inactive
same,Potency,[33],12.6 µM (active)
same,max response,[34],-3.47% (inactive)
same,outcome,[35],inactive
same,outcome,[36],inactive
same,max response,[37],-0.927% (inactive)
same,max response,[38],-16.1% (inactive)
same,Potency,[39],inactive
same,Potency,[40],inactive
